Experimental data taken from PubChem BioAssay (NCATS).
Several values for one entry are separate records, joined by “and”; a condition that tells them apart may be missing. Equal entries are not always repeated. Inconclusive results are not listed. Activity calls are given as the source filed them. Calls come from the whole dose curve; as a rule, active = well fitted curve in the direction sought with a large enough effect; inconclusive = small, poorly fitted or top-dose-only effect, or another doubt; inactive = no such curve, though single readings can be large; an effect the other way counts as inactive or inconclusive.

Columns and labels:
[1] = molecular target: Cytochrome P450 3A7 (Homo sapiens) (UniProt P24462); assay: Cytochrome P450 family 3 subfamily A member 7 (CYP3A7) small molecule antagonists: luciferase biochemical qHTS assay (AID 1963596); note: % is set by controls: 0 for no effect and ±100 for the full control effect; nearly all actives have a fitted effect of over 40% in size
Cytochrome P450 3A7 (Homo sapiens), sequence (P24462 whole entry, looked up): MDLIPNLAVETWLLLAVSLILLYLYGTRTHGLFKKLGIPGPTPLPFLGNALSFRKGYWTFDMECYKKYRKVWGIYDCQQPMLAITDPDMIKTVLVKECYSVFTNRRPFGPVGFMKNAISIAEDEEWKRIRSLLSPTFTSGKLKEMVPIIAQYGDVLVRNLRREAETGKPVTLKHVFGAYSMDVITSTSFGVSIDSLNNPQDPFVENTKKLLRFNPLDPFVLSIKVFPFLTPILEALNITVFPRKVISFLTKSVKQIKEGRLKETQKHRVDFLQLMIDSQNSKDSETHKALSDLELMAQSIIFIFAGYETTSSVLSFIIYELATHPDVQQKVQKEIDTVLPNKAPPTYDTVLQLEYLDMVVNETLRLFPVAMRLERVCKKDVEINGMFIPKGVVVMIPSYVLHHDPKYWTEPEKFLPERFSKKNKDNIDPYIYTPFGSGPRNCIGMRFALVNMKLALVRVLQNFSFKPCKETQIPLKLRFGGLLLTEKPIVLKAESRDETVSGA
How it was run: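 P450-Glo luminescent assay: CYP3A7 enzyme converts a proluciferin substrate to luciferin, detected by luciferase reagent; light proportional to activity. Compounds in DMSO preincubated 10 min with enzyme-substrate mix at room temperature, then NADPH regeneration added for 1 h.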

[2] = Viability qHTS for spleen associated tyrosine kinase inhibitor (SYKi) drug resistant MV4-11 cells (AID 1963824); note: nearly all actives have a fitted effect of over 35% in size; note: potency is the fitted concentration of half-maximal effect
How it was run: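 SYK inhibitor-resistant MV4-11 AML cells, 500 per well, added to predispensed compounds and incubated 72 hr at 37 C, 5% CO2. Viability measured by CellTiter-Glo luminescence after 10 min at room temperature.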

[3] = Cellular viability qHTS for adrenocortical cancer (ACC) cell line NCI-H295R (AID 1963990); note: nearly all actives have a fitted effect of over 60% in size; note: potency is the fitted concentration of half-maximal effect
How it was run: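 Adrenocortical carcinoma cells, suspended at 300 000 cells/mL in serum-free DMEM plus ITS, rested overnight before pin transfer of compound. After two days' incubation, ATP-dependent luminescence was recorded and curve-fitted.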

[4] = Quantitative highthroughput screen to assess conditional lethalithy of NOMO1 cells grown in RPMI1640 with untreated serum (RPMI+s) (AID 1963876);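 note: 100% = DMSO wells and 0% = empty wells without cells; nearly all actives have a fitted effect of over 35% in size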
How it was run: (§1)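 Each medium arm—HPLM with 10% dialyzed FBS, or RPMI1640 with 5 mM glucose and 10% untreated or dialyzed FBS—was screened against an 11-point, 3-fold compound titration for 48 h at 37 °C, with CellTiter-Glo luminescence as endpoint.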

[5] = Quantitative highthroughput screen to assess conditional lethalithy of NOMO1 cells grown in RPMI1640 with dialyzed fetal bovine serum (RPMI+ds) (AID 1963877);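 note: series mostly up to about 46 µM; 100% = DMSO control wells and 0% = empty wells; nearly all actives have a fitted effect of over 30% in size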
How it was run: as §1

[6] = Quantitative highthroughput screen to assess conditional lethalithy of NOMO1 cells grown in Human Plasma-Like Medium with dialyzed fetal bovine serum (HPLM+ds) (AID 1963878);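 note: 100% = DMSO wells and 0% = empty wells on each plate; nearly all actives have a fitted effect of over 35% in size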
How it was run: as §1

[7] = Quantitative highthroughput screen to assess conditional lethalithy of P12 Ichikawa cells grown in Human Plasma-Like Medium with dialyzed fetal bovine serum (HPLM+ds) (AID 1963879); conditions: Potency: viability; note: series mostly up to about 46 µM; nearly all actives have a fitted effect of over 35% in size
How it was run: as §1

[8] = Quantitative highthroughput screen to assess conditional lethalithy of P12 Ichikawa cells grown in RPMI1640 with dialyzed fetal bovine serum (RPMI+ds) (AID 1963880); conditions: Potency: P12-Ichikawa viability
How it was run: as §1

[9] = Quantitative highthroughput screen to assess conditional lethalithy of P12 Ichikawa cells grown in RPMI1640 with untreated serum (RPMI+s) (AID 1963881); conditions: Potency: viability
How it was run: as §1

[10] = Cellular viability qHTS for adrenocortical cancer (ACC) cell line SW-13 (AID 1963989); conditions: SW-13 ACC cells viability, CellTiter-Glo, 48 h; activity (max response): hits give low values;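 note: cells grown in serum-free medium with ITS supplement; % is set by controls: 0 for no effect and ±100 for the full control effect; nearly all actives have a fitted effect of over 65% in size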
How it was run: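 IC50 and maximal-response values come from four-parameter logistic fits of titration data. SW-13 cells in serum-free medium received compounds (up to 46 uM final) for 48 h before CellTiter-Glo luminescence.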

[11] = Quantitative highthroughput screen to assess conditional lethalithy of SEM cells grown in Human Plasma-Like Medium with dialyzed fetal bovine serum (HPLM+ds) (AID 1963882)
How it was run: as §1

[12] = Quantitative highthroughput screen to assess conditional lethalithy of SEM cells grown in RPMI1640 with unreated serum (RPMI+s) (AID 1963883)
How it was run: as §1

[13] = Quantitative highthroughput screen to assess conditional lethalithy of SEM cells grown in RPMI1640 with dialyzed fetal bovine serum (RPMI+ds) (AID 1963884)
How it was run: as §1

NC1CCN(c2cccc(Cl)n2)CC1
inactive: Potency [1] | Potency [2] | Potency [3]

CCNC(=O)Nc1ccc(Oc2ncnc(N)c2C=NOC)cc1Cl
inactive: Potency [1] | Potency [4] | Potency [5] | Potency [6] | Potency [7] | Potency [8] | Potency [9]

OCCc1ccccc1
inactive: Potency [1] | Potency [2] | Potency [3]

C=C1[C@H](CO)[C@@H](O)C[C@@H]1n1cnc2c(=O)[nH]c(N)nc21
inactive: Potency [1] | Potency [2] | activity (max response) [10] -5.41% | Potency [3]

Nc1ncn([C@@H]2O[C@H](CO)[C@@H](O)[C@H]2O)c(=O)n1
inactive: Potency [1] | Potency [3]
active: Potency [2] 1.66 µM

C[C@@]12C(=O)OC(=O)[C@]1(C)C1CCC2O1
active: Potency [2] 2.99 µM | Potency [3] 2310 nM
inactive: Potency [1]

CCOc1ccc(C(=O)OCCN(CC)CC)cc1
inactive: Potency [1] | Potency [2] | Potency [3]

Cc1cccc(C)c1OCC(C)N (stereo unspecified)
inactive: Potency [1] | Potency [2] | Potency [3]

Nc1ccc(S(=O)(=O)Nc2ncccn2)cc1
inactive: Potency [1] | Potency [4] | Potency [5] | Potency [6] | Potency [7] | Potency [8] | Potency [9] | Potency [11] | Potency [12] | Potency [13]

c1ccc2c(CC3=NCCN3)cccc2c1
inactive: Potency [1] | activity (max response) [10] 1.1% | Potency [3]
active: Potency [2] 11.9 µM

CC(C(=O)O)c1cccc(Oc2ccccc2)c1 (stereo unspecified)
inactive: Potency [1] | Potency [2] | activity (max response) [10] 9.95% | Potency [3]

CC(=O)N(CC(=O)N(C)C)c1ccccc1
inactive: Potency [1] | Potency [2] | activity (max response) [10] -5.65% | Potency [3]

O=c1[nH]c(=O)n([C@H]2C[C@H](O)[C@@H](CO)O2)cc1C(F)(F)F
active: Potency [2] 2.11 µM and 2.35 µM
inactive: Potency [1] | Potency [3]

O=c1c(-c2ccc(O)cc2)coc2cc(OC3O[C@H](CO)[C@H](O)[C@H](O)[C@H]3O)cc(O)c12 (stereo partly specified)
inactive: Potency [1] | Potency [4] | Potency [5] | Potency [6] | Potency [7] | Potency [8] | Potency [9] | Potency [11] | Potency [12] | Potency [13]

O=c1[nH]cnc2nc[nH]c12
inactive: Potency [1] | Potency [2] | activity (max response) [10] 10.3% | Potency [3]

CCCn1cnc2c1c(=O)n(CCCCC(C)=O)c(=O)n2C
inactive: Potency [1] | Potency [2] | Potency [3]

CC1(C)OC[C@@H](COC(=O)CCc2ccc(OC[C@@H](O)CNCCNC(=O)N3CCOCC3)cc2)O1
inactive: Potency [1] | Potency [2] | activity (max response) [10] -0.309% | Potency [3]

CC(=O)N1C[C@H](O)C[C@H]1C(=O)O
inactive: Potency [1] | Potency [2] | activity (max response) [10] 0.891% | Potency [3]

COc1ccccc1O
active: Potency [3] 28200 nM
inactive: Potency [1] | Potency [2]

O=C(O)[C@H](O)c1ccccc1
inactive: Potency [1] | Potency [2] | activity (max response) [10] 6.97% | Potency [3]

COc1ccc([C@@H]2CC(=O)c3c(O)cc(O[C@@H]4O[C@H](CO[C@@H]5O[C@@H](C)[C@H](O)[C@@H](O)[C@@H]5O)[C@@H](O)[C@H](O)[C@@H]4O)cc3O2)cc1O
inactive: Potency [1] | Potency [4] | Potency [5] | Potency [6] | Potency [7] | Potency [8] | Potency [9] | Potency [11] | Potency [12] | Potency [13]

NC(=O)CCCCC1CCSS1 (stereo unspecified)
inactive: Potency [1] | Potency [2] | activity (max response) [10] 9.98% | Potency [3]

O=C(Nc1ccc(-c2ccnc(Nc3ccc(N4CCOCC4)cc3)n2)cc1)C1CCCN1 (stereo unspecified)
active: Potency [2] 1.46 µM and 2.35 µM
inactive: Potency [1] | activity (max response) [10] -0.397% | Potency [3]

NC(=O)NC(=O)Cc1ccccc1
inactive: Potency [1] | Potency [2] | Potency [3]

CC(=O)c1ccc(OCC(=O)N2CCCCC2)cc1
inactive: Potency [1] | Potency [2] | Potency [3]

CC(=O)NC[C@H]1CN(c2ccc(N3CCOCC3)c(F)c2)C(=O)O1
inactive: Potency [1] | Potency [4] | Potency [5] | Potency [6] | Potency [7] | Potency [8] | Potency [9] | Potency [11] | Potency [12] | Potency [13] | activity (max response) [10] 5.63%

NCCS
inactive: Potency [1] | Potency [2] | activity (max response) [10] 16.9% | Potency [3]

O=C(/C=C/c1ccccc1)OCc1ccccc1
inactive: Potency [1] | Potency [2] | Potency [3]

CC(=O)c1ccc(S(=O)(=O)NC(=O)NC2CCCCC2)cc1
inactive: Potency [1] | Potency [2] | activity (max response) [10] 9.54% | Potency [3]

CCCCCCCCCCCCCCCCCC(=O)O
inactive: Potency [1] | Potency [2] | activity (max response) [10] 18.1% | Potency [3]

CCN(CC)CCN
inactive: Potency [1] | Potency [2] | activity (max response) [10] 6.69% | Potency [3]

CC1(C)NC(=O)N(c2ccc([N+](=O)[O-])c(C(F)(F)F)c2)C1=O
inactive: Potency [1] | Potency [4] | Potency [5] | Potency [6] | Potency [7] | Potency [8] | Potency [9] | Potency [11] | Potency [12] | activity (max response) [10] -3.44% and -9.93% | Potency [3]
